Most compounds without a hit are left out; they make up all but 11% or so of the library.
Luciferase inh: inhibitors of firefly (Photinus pyralis) luciferase | 76,000 compounds, 2.5% hits | Potency, µM (top dose mostly 115 µM), hits mostly inhibitors | purified P. pyralis luciferase, luminescence, biochemical | P08659; active means well fitted curve in the direction sought with a large enough effect; inconclusive means small, poorly fitted or top-dose-only effect, or another doubt; inactive means no such curve, though single readings can be large; an effect the other way counts as inactive or inconclusive; further: on the % scale 0 is the no-effect control and ±100 the full control effect; nearly all actives have a fitted effect of over 65% in size
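FLuc 10nM, D-luciferin 10uM, ATP 10uM, Mg acetate 10mM, Tris acetate pH 7.5, Tween/BSA; cpd qHTS; enzyme added last; CCD luminescence.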
NIH3T3 tox: NIH 3T3 cell cytotoxicity; NIH 3T3 viability, CellTiter-Glo ATP luminescence, 48-72 h; Potency, µM (titrated, usually from 96.7 µM), without a hit: top-dose activity change, negative = cytotoxicity, usual class: inhibitors; 94,000 compounds, 4.3% hits; AID 1345082; active means well fitted curve in the direction sought with a large enough effect; inconclusive means small, poorly fitted or top-dose-only effect, or another doubt; inactive means no such curve, though single readings can be large; an effect the other way counts as inactive or inconclusive; further: on the % scale 0 is the no-effect control and ±100 the full control effect; nearly all actives have a fitted effect of over 55% in size
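Luminescent ATP readout (CellTiter-Glo, 10 min RT) after 48 or 72 hr compound exposure of NIH 3T3 cells seeded at 400 cells/well in 1536-well format; quantitative HTS.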
hNpr1 antagonist: human Npr1 receptor antagonism; P16066; HEK293 hNpr1 GloSensor cGMP, ANP-stimulated luminescence; Potency, µM (top dose mostly 46.3 µM), without a hit: at the highest dose activity change, negative = inhibition, hits mostly inhibitors; 76,000 compounds, 1.6% hits; AID 1347048; further: on the % scale 0 is the no-effect control and ±100 the full control effect; nearly all actives have a fitted effect of over 60% in size
Target sequence (P16066 whole entry, looked up): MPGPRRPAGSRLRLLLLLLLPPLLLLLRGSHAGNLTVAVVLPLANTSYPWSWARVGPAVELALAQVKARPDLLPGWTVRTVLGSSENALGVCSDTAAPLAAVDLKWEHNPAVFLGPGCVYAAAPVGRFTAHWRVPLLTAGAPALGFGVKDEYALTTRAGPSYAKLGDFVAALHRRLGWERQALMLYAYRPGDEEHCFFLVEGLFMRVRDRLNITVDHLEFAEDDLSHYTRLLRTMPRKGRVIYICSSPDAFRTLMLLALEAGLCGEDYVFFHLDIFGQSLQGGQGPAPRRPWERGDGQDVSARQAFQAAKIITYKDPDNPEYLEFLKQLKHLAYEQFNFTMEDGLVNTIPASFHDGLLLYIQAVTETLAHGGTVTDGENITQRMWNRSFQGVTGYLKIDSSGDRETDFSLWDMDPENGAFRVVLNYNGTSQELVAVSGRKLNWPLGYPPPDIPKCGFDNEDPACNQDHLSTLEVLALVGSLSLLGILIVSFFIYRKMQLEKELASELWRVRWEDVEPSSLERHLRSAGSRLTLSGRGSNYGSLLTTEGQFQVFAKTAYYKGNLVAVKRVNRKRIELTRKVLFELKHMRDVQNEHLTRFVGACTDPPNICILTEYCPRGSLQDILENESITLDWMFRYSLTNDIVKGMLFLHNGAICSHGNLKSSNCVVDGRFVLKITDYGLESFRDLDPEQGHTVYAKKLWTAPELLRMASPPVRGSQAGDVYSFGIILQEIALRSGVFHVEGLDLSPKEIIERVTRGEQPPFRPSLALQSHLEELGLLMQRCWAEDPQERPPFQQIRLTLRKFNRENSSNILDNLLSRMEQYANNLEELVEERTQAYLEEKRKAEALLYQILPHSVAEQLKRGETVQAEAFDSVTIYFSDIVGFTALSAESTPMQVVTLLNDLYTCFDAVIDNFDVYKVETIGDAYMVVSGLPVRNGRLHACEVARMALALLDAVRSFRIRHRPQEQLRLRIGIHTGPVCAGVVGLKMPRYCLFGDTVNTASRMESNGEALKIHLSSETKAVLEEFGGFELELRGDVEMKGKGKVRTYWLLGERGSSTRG
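Compound pre-incubated 30 min at room temperature on GloSensor-loaded HEK293 cells stably carrying hNpr1 and the pGS-40F cGMP biosensor. Stimulation uses hNppA at 0.1 nM final; luminescence is taken at baseline and 20 min post-agonist.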
HEK293 tox: HEK 293 cell cytotoxicity. HEK 293 viability, ATP luminescence (CellTiter-Glo), 48-72 h. Potency, µM (series often up to 115 µM), for inactives: at the top dose activity change, negative = cytotoxicity, most hits filed as inhibitors. 94,000 compounds, 6.6% hits; active means well fitted curve in the direction sought with a large enough effect; inconclusive means small, poorly fitted or top-dose-only effect, or another doubt; inactive means no such curve, though single readings can be large; an effect the other way counts as inactive or inconclusive; further: on the % scale 0 is the no-effect control and ±100 the full control effect; nearly all actives have a fitted effect of over 60% in size
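CellTiter-Glo luminescence (cellular ATP) was read after 48 or 72 hr of compound exposure at 37 degree Celsius. Cells were HEK 293 plated at 250 cells/well.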
Npr1 antag conf: hNpr1 antagonism, confirmation assay; shares compounds with hNpr1 antagonist; HEK293 hNpr1 cGMP GloSensor luminescence, ANP-stimulated; Potency, µM (doses to about 57.6 µM), for inactives: at the highest dose activity change, negative = inhibition, actives largely listed as inhibitors; 1,400 compounds, 76% hits; further: nearly all actives have a fitted effect of over 70% in size
Npr2 selectivity: hNpr2 antagonism, selectivity versus Npr1; shares compounds with hNpr1 antagonist; HEK293 hNpr2 GloSensor cGMP luminescence, CNP-stimulated; Potency, µM (titrated, usually from 57.6 µM), for the others: at the highest dose activity change, negative = inhibition, usual class: inhibitors; 1,400 compounds, 67% hits; further: nearly all actives have a fitted effect of over 70% in size
FLuc counter: counter-screen for Npr1 antagonists: firefly luciferase inhibitors. shares compounds with hNpr1 antagonist. AID 1347047. 1,400 compounds, 0.7% hits. Potency, µM (top dose mostly 57.6 µM), without a hit: at the top dose activity change, negative = inhibition, hits mostly inhibitors. purified FLuc enzyme, luminescence, Km substrate; active means well fitted curve in the direction sought with a large enough effect; inconclusive means small, poorly fitted or top-dose-only effect, or another doubt; inactive means no such curve, though single readings can be large; an effect the other way counts as inactive or inconclusive; further: 0% is about no effect
GloSensor cGMP: control cell line activity, Npr1 antagonist counter-screen. shares compounds with hNpr1 antagonist. HEK293 GloSensor cGMP, SNP-stimulated, luminescence. Potency, µM (top dose mostly 57.6 µM), inactives show top-dose activity change, negative = inhibition, usual class: inhibitors. AID 1347051. 1,400 compounds, 69% hits; further: on the % scale 0 is the no-effect control and ±100 the full control effect; nearly all actives have a fitted effect of over 70% in size
The depositor's hits bear a star; [ ] = remark or other dose. Unless noted, the call rests on the fitted dose curve. Potency means the concentration at half of the fitted maximal effect.

Cc1nn(Cc2ccccc2)c(C)c1[C@@H]1C=C[C@@H](NS(=O)(=O)c2cccs2)C1 was read as Luciferase inh inactive, NIH3T3 tox inconclusive, hNpr1 antagonist inconclusive, HEK293 tox inconclusive, Npr1 antag conf inconclusive, Npr2 selectivity inconclusive, FLuc counter -2%[86.2 µM] and GloSensor cGMP inconclusive.
Screening CC1=C(C(=O)OC(C)(C)C)C(c2ccc(Cl)cc2)N2C(CC(=O)N3CCCC3)=CSC2=N1 (centres undefined) returned Luciferase inh inactive, NIH3T3 tox inconclusive, hNpr1 antagonist -26% and HEK293 tox inconclusive.
For CC(C)c1ccc(CNC(=O)c2ccc(CN3C(=O)NC4(CCOCC4)C3=O)cc2)cc1 the results were Luciferase inh inactive, NIH3T3 tox inconclusive, hNpr1 antagonist 7.1µM*, HEK293 tox inconclusive, Npr1 antag conf 19µM*, Npr2 selectivity 19µM*, FLuc counter -2% and GloSensor cGMP 15µM*.
`CSc1ccc(-c2cccc(C(=O)NCCNC(=O)c3ccccc3F)c2)cc1` gave NIH3T3 tox -39% and HEK293 tox inconclusive.
O=C1COc2ccc(NCCc3ccccn3)nc2CN1Cc1ccc(C(F)(F)F)cc1 was read as Luciferase inh inactive, NIH3T3 tox inconclusive, hNpr1 antagonist inconclusive, HEK293 tox inconclusive, Npr1 antag conf inconclusive, Npr2 selectivity inconclusive, FLuc counter 2% and GloSensor cGMP inconclusive.
O=C(c1ccsc1)N1CCC2(CC1)CC(N1CCOCC1)CCO2 (centres undefined) was read as NIH3T3 tox -19% and HEK293 tox -7%.
`O=C(NCc1ccccc1)c1nc2c(o1)CCN(Cc1ccc(F)c(Cl)c1)CC2` gave Luciferase inh inactive, NIH3T3 tox 45µM*, hNpr1 antagonist 22µM*, HEK293 tox inconclusive, Npr1 antag conf 28µM*, Npr2 selectivity 28µM*, FLuc counter -2%[86.2 µM] and GloSensor cGMP 20µM*.
For CN1CCN([C@@H]2[C@H](O)[C@H](CO)O[C@@H]2CNC(=O)c2ccccc2)CC1 the results were Luciferase inh inactive, NIH3T3 tox -3%[174 µM], hNpr1 antagonist -4%[70.6 µM] and HEK293 tox 0%[172 µM].
`CC(C)c1nncn1C1CCN(S(=O)(=O)c2cccc(Cl)c2)CC1` gave Luciferase inh inactive, NIH3T3 tox -24%, hNpr1 antagonist inconclusive, HEK293 tox -21%, Npr1 antag conf inconclusive, Npr2 selectivity inconclusive, FLuc counter 0% and GloSensor cGMP 24µM*.
Screening O=C(CCC1CCCC1)N1CCC2(CC1)CC(N(C(=O)c1ccccc1)C1CC1)CCO2 (centres undefined) returned Luciferase inh inactive, NIH3T3 tox inconclusive, hNpr1 antagonist inconclusive, HEK293 tox inconclusive, Npr1 antag conf inconclusive, Npr2 selectivity -27%, FLuc counter 0% and GloSensor cGMP inconclusive.
For Cn1ncc2c(C(=O)NC3CCCCC3)cc(-c3ccccc3F)nc21 the results were NIH3T3 tox -24% and HEK293 tox -17%.
`COc1nccc(N2CCC(CC(=O)N(C)CCCc3c(C)nn(C)c3C)CC2)n1` gave Luciferase inh inactive, NIH3T3 tox inconclusive, hNpr1 antagonist 11µM*, HEK293 tox inconclusive, Npr1 antag conf 22µM*, Npr2 selectivity inconclusive, FLuc counter 1% and GloSensor cGMP 19µM*.

Source: PubChem BioAssay
